In PubChem BioAssay (NCI):
About 79,000 compounds went through this panel and 15% of them were active in at least one assay; those are over-represented in the sample as a whole. Activity calls are given as the source filed them. Rule as the data show it: active = growth inhibition above about 70%; inactive = the rest.

Test: NCI Yeast Anticancer Drug Screen. Data for the rad50 strain (AID 155);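 also: 0% = growth of vehicle-only cultures of the same strain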
Settings: S. cerevisiae rad50 strain growth inhibition; at 50.0 µM; active compounds read high
Outline: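 Compounds were tested on a yeast strain with an engineered DNA damage repair alteration; the reported value is growth inhibition normalised to vehicle treatment.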

Q: Which growth inhibition does the source give for `CN(C)c1c([O-])c(=[N+](C)C)c1=O` here?
A: Its growth inhibition is -37.9% (inactive).

Q: Which growth inhibition does the source give for `C[N+](C)(C)CCc1ccc2ccccc2c1` here?
A: Its growth inhibition is 12.2% (inactive).

Q: With `CCOP(=O)(OCC)c1c(C(=O)OC)cc(=O)[nH]c1-c1ccc(C)cc1` as the compound, how does the growth inhibition read?
A: The growth inhibition was 44.9% (inactive).

Q: For `CCOC(=O)CCC(C#N)C(=O)OCC` (stereo not drawn), which growth inhibition is on record?
A: Its growth inhibition is 0.45% (inactive).

Q: For `CC(C)(C)C(=O)C(C(=O)c1ccccc1)C(=O)C(C)(C)C`, which growth inhibition is on record?
A: Its growth inhibition is -4.65% (inactive).

Q: Which growth inhibition does the source give for `FC(F)(F)c1cccc(C=NC23CC4CC(CC(C4)C2)C3)c1` here?
A: The growth inhibition was -16.4% (inactive).

Q: Which growth inhibition does the source give for `CCCCCCCCCCCCCCCCCCN=C(N)N` here?
A: The growth inhibition was -1.55% (inactive).

Q: For `COc1ccc(/C(N=Nc2ccccc2)=N/N=C(N)N)cc1`, which growth inhibition is on record?
A: Its growth inhibition is 24.3% (inactive).

Q: Which growth inhibition does the source give for `COc1ccc(/C(=N\N=C(N)N)C(c2ccc(OC)cc2)C2OC(=O)c3ccccc32)cc1` (stereo not drawn) here?
A: The growth inhibition was -12.2% (inactive).

Q: For `COc1ccc(NC(=O)CSc2nc(C)nc3c2sc(=S)n3-c2ccccc2)cc1`, which growth inhibition is on record?
A: The growth inhibition was -16.7% (inactive).

Q: Which growth inhibition does the source give for `[O-]c1c[n+](-c2ccc3c(c2)OCO3)no1` here?
A: The growth inhibition was 3.2% (inactive).

Q: For `CCOC(=O)C1=C(N)n2c(s/c(=C/c3ccc(N(C)C)cc3)c2=O)=C(C(=O)OCC)C1c1ccc(N(C)C)cc1` (stereo not drawn), which growth inhibition is on record?
A: The growth inhibition was -7.3% (inactive).

Q: With `COc1ccc(/C(Cl)=C(\C=O)c2cc(OC)c(OC)c(OC)c2)cc1OC` as the compound, how does the growth inhibition read?
A: The growth inhibition was -0.9% (inactive).

Q: For `COC(=O)C[C@](O)(CCCC(C)(C)O)C(=O)O[C@@H]1C(OC)=C[C@]23CCCN2CCc2cc4c(cc2[C@H]13)OCO4`, which growth inhibition is on record?
A: Its growth inhibition is 51.2% (inactive).

Q: For `c1ccc(-c2c(-c3cccs3)[nH]c(-c3cccs3)c2-c2ccccn2)nc1`, which growth inhibition is on record?
A: The growth inhibition was -6.7% (inactive).

Q: For `CCOC(=O)/C(=C\c1cc(OC)ccc1OC)P(=O)(OCC)OCC`, which growth inhibition is on record?
A: Its growth inhibition is 39.2% (inactive).

Q: For `CCCCCCCCCCCCN(CC(O)C(O)C(OC1OC(CO)C(O)C(O)C1O)C(O)CO)C(=O)CCCCCCCCCCC` (stereo not drawn), which growth inhibition is on record?
A: Its growth inhibition is -2.7% (inactive).

Q: For `O=C1OC(CC(=O)c2ccc(Cl)c(Cl)c2)C(Cl)=C1Cl` (stereo not drawn), which growth inhibition is on record?
A: Its growth inhibition is 43.1% (inactive).

Q: With `COc1ccc(C(=O)c2ccccc2)c(N)c1` as the compound, how does the growth inhibition read?
A: The growth inhibition was 11.2% (inactive).

Q: With `COc1cc(CC2C(=O)OCC2C2(c3ccc4c(c3)OCO4)SCCCS2)cc(OC)c1OC` (stereo not drawn) as the compound, how does the growth inhibition read?
A: Its growth inhibition is 10.4% (inactive).

Q: For `O=C(O)/C=C\C(=O)Nc1ccc(N=Nc2ccccc2)cc1`, which growth inhibition is on record?
A: The growth inhibition was -34.6% (inactive).

Q: Which growth inhibition does the source give for `CN(C)/C=C/C(=O)c1ccccc1` here?
A: The growth inhibition was 61.6% (inactive).

Q: With `O=C(O)c1nc2ccccc2c(=O)[nH]1` as the compound, how does the growth inhibition read?
A: The growth inhibition was -3.4% (inactive).

Test: NCI Yeast Anticancer Drug Screen. Data for the mec2-1 strain (AID 157)
Settings: S. cerevisiae mec2-1 strain, at 50.0 µM, active compounds read high
Outline: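 Vehicle-treated cultures served as reference for growth inhibition of compound-exposed mec2-1 yeast.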

Q: Which growth inhibition does the source give for `COc1ccc(C2OC3=C(Nc4ccc(Cl)cc4N3)C2=O)c(OC)c1` (stereo not drawn) here?
A: Its growth inhibition is -30.9% (inactive).

Q: For `Nc1nc(-c2ccccc2)ns1`, which growth inhibition is on record?
A: Its growth inhibition is -44.1% (inactive).

Q: With `O=C(O)CN1CCN(CC(=O)O)CCN(CC(=O)O)CCN(CC(=O)O)CC1` as the compound, how does the growth inhibition read?
A: Its growth inhibition is -0.55% (inactive).

Q: With `COC(=O)CCC(=O)CC(=O)C(=O)Nc1ccc(F)cc1` as the compound, how does the growth inhibition read?
A: Its growth inhibition is 3.75% (inactive).

Q: With `c1ccc(-c2nc(-c3ccccn3)cc3ccccc23)cc1` as the compound, how does the growth inhibition read?
A: The growth inhibition was -17.6% (inactive).

Q: For `CC12CCC(C(Br)C1=O)C2(C)CBr` (stereo not drawn), which growth inhibition is on record?
A: Its growth inhibition is 5.75% (inactive).

Q: For `CN1CCC(OC(=O)C(O)C2CCCCC2)CC1` (stereo not drawn), which growth inhibition is on record?
A: The growth inhibition was 23% (inactive).

Q: With `CCCCCCCCCCCCOP(=O)(O)OP(=O)(O)OCC1OC(n2ccc(N)nc2=O)CC1O` (stereo not drawn) as the compound, how does the growth inhibition read?
A: The growth inhibition was 21.5% (inactive).

Q: For `COc1ccc2c(c1OC)Oc1c(OC)ccc3c1C(C2)N(C)C[C@@H]3O` (stereo partly drawn), which growth inhibition is on record?
A: The growth inhibition was 3.25% (inactive).

Q: Which growth inhibition does the source give for `CC(=O)c1c(-c2ccccc2)noc1C` here?
A: Its growth inhibition is -7.35% (inactive).

Q: With `CCN(CC)CCCC(C)Nc1cc(C)c2nc(C)cc(C)c2c1C` (stereo not drawn) as the compound, how does the growth inhibition read?
A: Its growth inhibition is 9.45% (inactive).

Q: For `CC(=O)ONc1nc(C)c(CCC2OCCO2)c(SC(=N)N)n1`, which growth inhibition is on record?
A: Its growth inhibition is 27.2% (inactive).

Q: Which growth inhibition does the source give for `O=C(NCC(F)(F)C(F)(F)C(F)(F)C(F)(F)C(F)(F)C(F)(F)C(F)(F)F)Oc1ccccc1` here?
A: The growth inhibition was 3.3% (inactive).

Q: For `CC(=O)C1(C)SC(N(c2ccccc2)c2ccccc2)=NC1=O` (stereo not drawn), which growth inhibition is on record?
A: Its growth inhibition is -4.4% (inactive).

Q: Which growth inhibition does the source give for `O=c1cc(O)n2ncnc2[nH]1` here?
A: The growth inhibition was -23.6% (inactive).

Q: Which growth inhibition does the source give for `Cc1ccc(C)c(NC(=O)C(=O)C(C2C(C)CC(=O)C2CC(=O)O)[N+](=O)[O-])c1` (stereo not drawn) here?
A: The growth inhibition was 10.9% (inactive).

Q: For `COc1cc(CCC(C)=O)ccc1OC(=O)c1c(-c2c(F)cccc2Cl)noc1C`, which growth inhibition is on record?
A: The growth inhibition was -12.2% (inactive).

Q: For `CN(C)c1c([O-])c(=[N+](C)C)c1=O`, which growth inhibition is on record?
A: The growth inhibition was -14.2% (inactive).

Q: With `C[N+](C)(C)CCc1ccc2ccccc2c1` as the compound, how does the growth inhibition read?
A: The growth inhibition was 11.8% (inactive).

Q: Which growth inhibition does the source give for `CCOP(=O)(OCC)c1c(C(=O)OC)cc(=O)[nH]c1-c1ccc(C)cc1` here?
A: The growth inhibition was 23.4% (inactive).

Q: For `CCOC(=O)CCC(C#N)C(=O)OCC` (stereo not drawn), which growth inhibition is on record?
A: Its growth inhibition is -3.9% (inactive).

Q: Which growth inhibition does the source give for `CC(C)(C)C(=O)C(C(=O)c1ccccc1)C(=O)C(C)(C)C` here?
A: The growth inhibition was -16.4% (inactive).

Q: For `FC(F)(F)c1cccc(C=NC23CC4CC(CC(C4)C2)C3)c1`, which growth inhibition is on record?
A: The growth inhibition was -14.6% (inactive).

Q: For `CCCCCCCCCCCCCCCCCCN=C(N)N`, which growth inhibition is on record?
A: The growth inhibition was -10.8% (inactive).

Q: For `COc1ccc(/C(N=Nc2ccccc2)=N/N=C(N)N)cc1`, which growth inhibition is on record?
A: The growth inhibition was 6.35% (inactive).

Q: Which growth inhibition does the source give for `COc1ccc(/C(=N\N=C(N)N)C(c2ccc(OC)cc2)C2OC(=O)c3ccccc32)cc1` (stereo not drawn) here?
A: The growth inhibition was -4.85% (inactive).

Q: With `COc1ccc(NC(=O)CSc2nc(C)nc3c2sc(=S)n3-c2ccccc2)cc1` as the compound, how does the growth inhibition read?
A: The growth inhibition was -4.85% (inactive).

Q: With `[O-]c1c[n+](-c2ccc3c(c2)OCO3)no1` as the compound, how does the growth inhibition read?
A: The growth inhibition was -3.25% (inactive).

Q: For `CCOC(=O)C1=C(N)n2c(s/c(=C/c3ccc(N(C)C)cc3)c2=O)=C(C(=O)OCC)C1c1ccc(N(C)C)cc1` (stereo not drawn), which growth inhibition is on record?
A: The growth inhibition was -19.1% (inactive).

Q: For `COc1ccc(/C(Cl)=C(\C=O)c2cc(OC)c(OC)c(OC)c2)cc1OC`, which growth inhibition is on record?
A: Its growth inhibition is 23.1% (inactive).

Q: For `COC(=O)C[C@](O)(CCCC(C)(C)O)C(=O)O[C@@H]1C(OC)=C[C@]23CCCN2CCc2cc4c(cc2[C@H]13)OCO4`, which growth inhibition is on record?
A: Its growth inhibition is 35.4% (inactive).

Q: For `c1ccc(-c2c(-c3cccs3)[nH]c(-c3cccs3)c2-c2ccccn2)nc1`, which growth inhibition is on record?
A: Its growth inhibition is 17.1% (inactive).

Q: With `CCOC(=O)/C(=C\c1cc(OC)ccc1OC)P(=O)(OCC)OCC` as the compound, how does the growth inhibition read?
A: The growth inhibition was 25.9% (inactive).

Q: With `CCCCCCCCCCCCN(CC(O)C(O)C(OC1OC(CO)C(O)C(O)C1O)C(O)CO)C(=O)CCCCCCCCCCC` (stereo not drawn) as the compound, how does the growth inhibition read?
A: The growth inhibition was -19.2% (inactive).

Q: With `O=C1OC(CC(=O)c2ccc(Cl)c(Cl)c2)C(Cl)=C1Cl` (stereo not drawn) as the compound, how does the growth inhibition read?
A: Its growth inhibition is 12.3% (inactive).

Q: With `COc1ccc(C(=O)c2ccccc2)c(N)c1` as the compound, how does the growth inhibition read?
A: Its growth inhibition is 13.1% (inactive).

Q: For `COc1cc(CC2C(=O)OCC2C2(c3ccc4c(c3)OCO4)SCCCS2)cc(OC)c1OC` (stereo not drawn), which growth inhibition is on record?
A: The growth inhibition was 8.3% (inactive).

Q: For `O=C(O)/C=C\C(=O)Nc1ccc(N=Nc2ccccc2)cc1`, which growth inhibition is on record?
A: Its growth inhibition is -39.9% (inactive).

Q: Which growth inhibition does the source give for `CN(C)/C=C/C(=O)c1ccccc1` here?
A: Its growth inhibition is 30.1% (inactive).

Q: Which growth inhibition does the source give for `O=C(O)c1nc2ccccc2c(=O)[nH]1` here?
A: Its growth inhibition is -4.25% (inactive).
